Reference: PubChem BioAssay (EPA / NIEHS)
Where a structure was tested more than once in an assay, its records may differ in their call. Calls of active or inactive are those of the source. The calls were made as follows: active = hit-call score of the fitted dose curve at least 0.9, where 1 is the maximum; inactive = score below 0.9.

biological target: Paired box protein Pax-6 (Homo sapiens) (UniProt P26367); test: ATG_Pax6_CIS: Attagene CIS-FACTORIAL HepG2 Assay for human Paired Box 6 (PAX6) (AID 2282956); conditions: HepG2 CIS-FACTORIAL PAX6 reporter transcription, RNA readout; actives raise or lower the signal
Sequence (P26367 whole entry, looked up): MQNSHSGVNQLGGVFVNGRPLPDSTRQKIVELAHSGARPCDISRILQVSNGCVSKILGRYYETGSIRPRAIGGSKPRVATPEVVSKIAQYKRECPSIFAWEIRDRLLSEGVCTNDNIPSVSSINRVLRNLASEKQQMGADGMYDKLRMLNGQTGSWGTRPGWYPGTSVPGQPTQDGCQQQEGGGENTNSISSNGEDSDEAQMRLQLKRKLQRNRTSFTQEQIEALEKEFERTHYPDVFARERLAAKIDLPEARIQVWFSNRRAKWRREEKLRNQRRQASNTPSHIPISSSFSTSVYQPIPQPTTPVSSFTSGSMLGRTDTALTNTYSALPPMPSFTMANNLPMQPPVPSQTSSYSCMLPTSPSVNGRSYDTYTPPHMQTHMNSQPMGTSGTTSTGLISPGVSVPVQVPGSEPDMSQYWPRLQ
Description: ATG_CIS is a cell-based, multiplexed-readout assay that uses HepG2, a human liver cell line, with measurements taken at 24 hours after chemical dosing in a 24-well plate.ATG_Pax6_CIS is one of 52 assay component(s) measured or calculated from the ATG_CIS assay. It is designed to make measurements of mRNA induction, a form of inducible reporter, as detected with fluorescence intensity signals by Reverse transcription polymerase chain reaction (RT-PCR) and Capillary electrophoresis technology.Data from the assay component ATG_Pax6_CIS was analyzed into 1 assay endpoint. This assay endpoint, ATG_Pax6_CIS, was analyzed with bidirectional fitting relative to DMSO as the negative control and baseline of activity. Using a type of inducible reporter, measures of mRNA for gain or loss-of-signal activity can be used to understand the reporter gene at the transcription factor-level as they relate to the gene PAX6. Furthermore, this assay endpoint can be referred to as a primary readout, because this assay has produced multiple assay endpoints where this one serves a reporter gene function. To generalize the intended target to other relatable targets, this assay endpoint is annotated to the dna binding intended target family, where the subfamily is paired box protein.
Human liver HepG2 cells are transiently transfected with multiple reporter transcription units (MRTUs) in 6-well plates using FuGene 6 reagent (Roche; 3 ml FuGene/1 mg DNA). The MRTU constructs are regulated by a cis-regulating element (promoter). […] A major difference between the CIS and TRANS system is that in CIS activities of endogenous TFs are measured, whereas the TRANS assay evaluates changes in activities of exogenous, chimeric NR-Gal4 proteins. […] At the end of 24 hour incubation, total RNA was isolated using TriZol reagent (Invitrogen). The isolated RNA is then reverse-transcribed using oligo(dT) primer and Mo-MLV reverse transcriptase (Invitrogen) with DNAse I (Ambion) treatment for 30 min. The one-tenth of the produced cDNA was amplified by PCR using Taq DNA polymerase (Invitrogen) and two reporter sequence-specific primers. The PCR products were fluorescently labeled by primer extension with 6-arboxyfluorescein (6-FAM) 5'-labeled reporter sequence-specific primer (2 min at 95 C, 20 s at 68 C and 10 min at 72 C) and these products were digested with 5U of HpaI (New England Biolabs) for 2h at 37 C. The fragments were purified using Qiaquick PCR columns (Qiagen), analyzed on an ABI 3130xL genetic analyzer (Applied Biosystems) with peak positions identified by using a set of X-rhodamine (ROX)-labeled MapMarker1000 molecular weight standards (BioVentures). The raw capillary electrophoresis data was processed using Attagraph software (Attagene).

| SMILES | outcome | AC50 |
| --- | --- | --- |
| O=C(Nc1ccccc1)c1ccccc1I | inactive |  |
| CCCCCCCCOC(=O)c1ccc(C(=O)OCCCCCCCC)c(C(=O)OCCCCCCCC)c1 | inactive |  |
| CCC[CH2][Sn]([Cl])([CH2]CCC)[CH2]CCC |  | 0.678 µM (active) |
| Cc1ccc(N)cc1 | inactive |  |
| CC(C)(OOC(C)(C)c1ccccc1)c1ccccc1 | inactive |  |
| Brc1ccc(Oc2ccccc2)cc1 | inactive |  |
| Oc1ccccc1Cl | inactive |  |
| COP(=S)(OC)SCN1C(=O)c2ccccc2C1=O | inactive |  |
| ClC1=C(Cl)C2(Cl)C3C(Cl)C=CC3C1(Cl)C2(Cl)Cl (stereo not given) |  | 139 µM (active) |
| COc1cc(C=O)cc2c1[C@H](COC(N)=O)[C@]1(OC(C)=O)ON2C[C@H]2[C@@H]1N2C(C)=O | inactive |  |
| Cc1ccc([N+](=O)[O-])cc1 | inactive |  |
| Clc1ccc(Cl)c(Cl)c1 | inactive |  |
| CO[C@@H]1[C@H](OC(=O)NC(=O)CCl)CC[C@]2(CO2)[C@H]1[C@@]1(C)O[C@@H]1CC=C(C)C | inactive |  |
| OCCCl | inactive |  |
| Clc1ccccc1Cl | inactive |  |
| O=C(O)C1C2CCC(O2)C1C(=O)O (stereo not given) |  | 123 µM (active) |
| c1ccc2c(c1)oc1ccccc12 | inactive |  |
| [Cl-].[Cl-].[Hg+2] | inactive |  |
| Clc1ccc(C(c2ccc(Cl)cc2)C(Cl)Cl)cc1 |  | 62.7 µM (active) |

| SMILES | outcome | AC50 |
| --- | --- | --- |
| Nc1ccc(Cl)cc1N |  | 27.4 µM (active) |
| [O-][Cl+]O | inactive |  |
| CC(C)(C)C(O)(CCc1ccc(Cl)cc1)Cn1cncn1 (stereo not given) | inactive |  |
| Nc1ccc([N+](=O)[O-])cc1 | inactive |  |
| Cc1ccc(N=C=O)cc1N=C=O | inactive |  |
| CCN(CC)CCO | inactive |  |
| OCCCBr | inactive |  |
| Nc1ccc(N=Nc2ccccc2)cc1 |  | 47.4 µM (active) |
| CCCCCCCCCCCCCN1CC(C)OC(C)C1 (stereo not given) | inactive |  |
| CC(O)CCO (stereo not given) | inactive |  |
| CCNS(=O)(=O)C(F)(F)C(F)(F)C(F)(F)C(F)(F)C(F)(F)C(F)(F)C(F)(F)C(F)(F)F | inactive | 96.5 µM (active) |
| Nc1ccc(Cc2ccc(N)cc2)cc1 | inactive |  |
| CCCCCCCCn1sccc1=O |  | 19.1 µM (active) |
| [As]#[In] | inactive |  |
| O=[N+]([O-])C(Br)(CO)CO |  | 100 µM (active) |
| CC(C)COC(=O)c1ccccc1C(=O)OCC(C)C |  | 100 µM (active) |
| C[C@]12C=CC3=C4CCC(=O)C=C4CC[C@H]3[C@@H]1CC[C@@H]2O | inactive | 34.2 µM (active) |
| CCOc1cccc(C2(N3CCN(c4ccccc4)CC3)CCC(C)CC2)c1 (stereo not given) | inactive |  |
| Nc1cc(Cl)cc(C(=O)O)c1Cl | inactive |  |
